Measurements from PubChem BioAssay.
Entries with a potency or affinity are not part of this list. Records with an inconclusive call do not appear. The source made the active and inactive calls.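 How the source made its calls: active means fitted half-maximal concentration for viability loss no higher than twice the top valid dose, in every repeat run; inconclusive means repeat runs disagree, flat partial loss, or poor curve fit; inactive means the rest.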

Assay: cytotoxicity in IOSE-T80 ovarian epithelial cells, dose response, selectivity assay for PAX8 inhibitor project, cell-based, cherry-pick (AID 687032);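 further: cells exposed to compound for 96 h before reading; 0% = neutral control wells and -100% = 2 µM mitoxantrone kill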
Conditions: CellTiterGlo ATP luminescence, 96 h; series mostly up to 35 µM; activity change, negative = viability loss: at the top concentration

Q: With `C[C@H]1CCCCO[C@H](CN(C)Cc2ccc(Cl)c(Cl)c2)[C@@H](C)CN([C@@H](C)CO)C(=O)c2cc(NC(=O)Nc3ccc(F)cc3)ccc2O1` as the molecule, how does the “activity change, negative = viability loss” value read?
A: -8.16% (inactive)

Q: Which “activity change, negative = viability loss” value does the source give for `C[C@@H]1CN([C@@H](C)CO)C(=O)c2c(c3ccccc3n2C)-c2ccccc2CO[C@H]1CN(C)C(=O)Nc1ccc2c(c1)OCO2` here?
A: 17.8% (inactive)

Q: Which “activity change, negative = viability loss” value does the source give for `C[C@@H]1CCCCO[C@H](CN(C)Cc2ccc(C(F)(F)F)cc2)[C@H](C)CN([C@@H](C)CO)C(=O)c2cc(NC(=O)Nc3ccc(F)cc3)ccc2O1` here?
A: 6.48% (inactive)

Q: Which “activity change, negative = viability loss” value does the source give for `C[C@H](CO)N1C[C@H](C)[C@H](CN(C)S(=O)(=O)c2cccs2)OCCCC[C@H](C)Oc2ccc(NC(=O)NC3CCCCC3)cc2C1=O` here?
A: 1.74% (inactive)

Q: With `C[C@H]1CCCCO[C@@H](CN(C)S(=O)(=O)c2cccs2)[C@@H](C)CN([C@@H](C)CO)C(=O)c2cc(NC(=O)NC3CCCCC3)ccc2O1` as the molecule, how does the “activity change, negative = viability loss” value read?
A: 28.7% (inactive)

Q: For `C[C@@H]1CN([C@H](C)CO)C(=O)c2cc(NS(=O)(=O)c3ccc(F)cc3)ccc2O[C@@H]1CN(C)Cc1ccc(C(F)(F)F)cc1`, which “activity change, negative = viability loss” value is on record?
A: 7.32% (inactive)

Q: For `C[C@@H]1CCCCO[C@H](CN(C)C(=O)Cc2ccccc2)[C@H](C)CN([C@@H](C)CO)C(=O)c2cc(NC(=O)Nc3ccc(C(F)(F)F)cc3)ccc2O1`, which “activity change, negative = viability loss” value is on record?
A: 5.78% (inactive)

Q: For `C[C@H](CO)N1C[C@H](C)[C@@H](CN(C)C(=O)NC2CCCCC2)Oc2cc(C#Cc3ccc(F)cc3)ccc2S1(=O)=O`, which “activity change, negative = viability loss” value is on record?
A: 17.7% (inactive)

Q: Which “activity change, negative = viability loss” value does the source give for `C[C@@H]1CCCCO[C@H](CN(C)C)[C@H](C)CN([C@H](C)CO)C(=O)c2cc(NC(=O)Nc3cccc4ccccc34)ccc2O1` here?
A: 9.17% (inactive)

Q: Which “activity change, negative = viability loss” value does the source give for `C[C@@H]1CCCCO[C@@H](CN(C)S(=O)(=O)c2ccc(Cl)cc2)[C@H](C)CN([C@@H](C)CO)C(=O)c2cc(NS(=O)(=O)c3ccc(Cl)cc3)ccc2O1` here?
A: 4.2% (inactive)

Q: Which “activity change, negative = viability loss” value does the source give for `C[C@H](CO)N1C[C@H](C)[C@@H](CN(C)Cc2ccc(Oc3ccccc3)cc2)OCc2ccccc2-c2c(n(C)c3ccccc23)C1=O` here?
A: 7.72% (inactive)

Q: For `C[C@@H]1CN([C@@H](C)CO)C(=O)c2cc(NC(=O)Nc3ccc4c(c3)OCO4)ccc2O[C@@H]1CN(C)C(=O)Nc1ccc(C(F)(F)F)cc1`, which “activity change, negative = viability loss” value is on record?
A: 12.1% (inactive)

Q: With `C[C@@H]1CN([C@@H](C)CO)C(=O)c2cc(NS(=O)(=O)c3ccccc3)ccc2O[C@@H](C)CCCCO[C@@H]1CN(C)Cc1ccc(C(F)(F)F)cc1` as the molecule, how does the “activity change, negative = viability loss” value read?
A: 16.9% (inactive)

Q: Which “activity change, negative = viability loss” value does the source give for `C[C@@H]1CN([C@@H](C)CO)C(=O)Cc2cc(NC(=O)Nc3ccc(C(F)(F)F)cc3)ccc2O[C@H]1CN(C)S(=O)(=O)c1ccc(F)cc1` here?
A: 12.7% (inactive)

Q: For `C[C@@H]1CCCCO[C@H](CN(C)Cc2ccc(C(F)(F)F)cc2)[C@H](C)CN([C@H](C)CO)C(=O)c2cc(NC(=O)Nc3ccc(F)cc3)ccc2O1`, which “activity change, negative = viability loss” value is on record?
A: -4.5% (inactive)

Q: Which “activity change, negative = viability loss” value does the source give for `CN1c2ccc(C#Cc3cccnc3)cc2[C@@H]2[C@@H](CCN2C(=O)Cc2cccnc2)[C@@H]1CO` here?
A: 4.83% (inactive)

Q: For `COc1ccc(NC(=O)Nc2ccc3c(c2)C(=O)N([C@@H](C)CO)C[C@@H](C)[C@@H](CN(C)Cc2ccc(C(F)(F)F)cc2)OCCCC[C@@H](C)O3)cc1`, which “activity change, negative = viability loss” value is on record?
A: -0.531% (inactive)

Q: With `O=C(Nc1ccc(C(F)(F)F)cc1)N1C[C@@H]2N[C@H](C1)C2c1ccc(-c2ccccc2)cc1` (stereo not given in full) as the molecule, how does the outcome read?
A: inactive

Q: With `C[C@H]1CN([C@@H](C)CO)C(=O)CCCn2nncc2CO[C@@H]1CN(C)C(=O)Nc1ccc(-c2cccs2)cc1` as the molecule, how does the “activity change, negative = viability loss” value read?
A: 12.2% (inactive)

Q: With `CCCN(C)C[C@H]1OCCCC[C@@H](C)Oc2ccc(NC(=O)c3ccccc3)cc2C(=O)N([C@H](C)CO)C[C@H]1C` as the molecule, how does the “activity change, negative = viability loss” value read?
A: 8.78% (inactive)

Q: With `CC(C)CC#Cc1ccc2c(c1)O[C@@H](CN(C)Cc1ccncc1)[C@H](C)CN([C@@H](C)CO)S2(=O)=O` as the molecule, how does the “activity change, negative = viability loss” value read?
A: 14.6% (inactive)

Q: With `C[C@@H]1CN([C@H](C)CO)C(=O)c2cc(NC(=O)Nc3ccc(F)cc3)ccc2O[C@@H](C)CCCCO[C@H]1CN(C)C(=O)Nc1ccc(F)cc1` as the molecule, how does the “activity change, negative = viability loss” value read?
A: 3.2% (inactive)

Q: Which “activity change, negative = viability loss” value does the source give for `Cc1ccc(S(=O)(=O)N(C)C[C@H]2OCCCC[C@@H](C)Oc3ccc(NS(=O)(=O)c4ccc(F)cc4)cc3C(=O)N([C@@H](C)CO)C[C@H]2C)cc1` here?
A: 6.36% [at 30 µM] (inactive)

Q: For `C[C@H]1CCCCO[C@@H](CN(C)C)[C@@H](C)CN([C@@H](C)CO)C(=O)c2cc(NC(=O)Nc3ccc(C(F)(F)F)cc3)ccc2O1`, which “activity change, negative = viability loss” value is on record?
A: 11% (inactive)

Q: For `Cc1ccc(S(=O)(=O)Nc2ccc3c(c2)C(=O)N([C@@H](C)CO)C[C@@H](C)[C@@H](CN(C)Cc2ccc(C(F)(F)F)cc2)OCCCC[C@@H](C)O3)cc1`, which “activity change, negative = viability loss” value is on record?
A: -10.6% (inactive)
